Measurements reported in paper PMC7862700, “An all-to-all approach to the identification of sequence-specific readers for epigenetic DNA modifications on cytosine”.

Legend:
Assay in all cases: DAPPL (digital affinity profiling via proximity ligation, sequencing); 10 mM Tris-HCl pH 7.5, 50 mM NaCl, 1 mM DTT, 4% glycerol, room temperature, 30 min; GST-TFs on glutathione beads, 16-mer random dsDNA library, 0.1% formaldehyde crosslink after washing; high values mean tight binding
[1] = molecular target: T1, FEV (Homo sapiens, UniProt Q99581 1-238); conditions: protein: recombinant; tags: N-terminal GST; dsDNA, one strand shown
T1 sequence: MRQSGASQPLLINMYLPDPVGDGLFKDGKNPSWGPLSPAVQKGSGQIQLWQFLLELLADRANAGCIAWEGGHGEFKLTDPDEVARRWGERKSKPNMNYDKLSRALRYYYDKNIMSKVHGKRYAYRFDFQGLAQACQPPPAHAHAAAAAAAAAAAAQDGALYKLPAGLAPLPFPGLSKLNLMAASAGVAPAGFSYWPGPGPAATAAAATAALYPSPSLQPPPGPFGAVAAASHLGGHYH
Method in brief: (§1)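 Binding signal is given per hexamer as its read frequency for a factor divided by its frequency in the tag-only sample. GST-fused human transcription factors were expressed in yeast, captured on glutathione beads, barcoded with DNA and pooled with that sample, then incubated with 200 nmole of a 16-mer random double-stranded DNA library in Tris/NaCl/DTT/glycerol buffer for 30 min at room temperature. The pools were then washed, crosslinked, proximity-ligated, amplified by PCR and sequenced on an Illumina NextSeq500.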

[2] = molecular target: ETV5 (Homo sapiens, UniProt P41161 1-510); conditions: protein: recombinant; tags: N-terminal GST; dsDNA, one strand shown
Method in brief: as §1

[3] = molecular target: HSF1 (Homo sapiens, UniProt Q00613 1-529); conditions: protein: recombinant; tags: N-terminal GST; chain copies: 3; dsDNA, one strand shown
Method in brief: as §1

[4] = molecular target: T2, SPIC (Homo sapiens, UniProt Q8N5J4 1-248); conditions: protein: recombinant; tags: N-terminal GST; dsDNA, one strand shown
T2 sequence: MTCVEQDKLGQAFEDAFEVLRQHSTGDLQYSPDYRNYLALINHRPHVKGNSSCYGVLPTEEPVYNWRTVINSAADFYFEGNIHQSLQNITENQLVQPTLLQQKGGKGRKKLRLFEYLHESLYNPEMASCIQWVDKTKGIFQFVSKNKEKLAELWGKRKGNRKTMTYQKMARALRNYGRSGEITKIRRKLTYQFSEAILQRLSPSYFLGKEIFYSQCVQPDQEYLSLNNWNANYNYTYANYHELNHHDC
Method in brief: as §1

[5] = molecular target: ELF4 (Homo sapiens, UniProt Q99607 1-663); conditions: protein: recombinant; tags: N-terminal GST; dsDNA, one strand shown
Method in brief: as §1

[6] = molecular target: T3, ELK4 (Homo sapiens, UniProt P28324-2 1-405); conditions: protein: recombinant; tags: N-terminal GST; dsDNA, one strand shown
T3 sequence: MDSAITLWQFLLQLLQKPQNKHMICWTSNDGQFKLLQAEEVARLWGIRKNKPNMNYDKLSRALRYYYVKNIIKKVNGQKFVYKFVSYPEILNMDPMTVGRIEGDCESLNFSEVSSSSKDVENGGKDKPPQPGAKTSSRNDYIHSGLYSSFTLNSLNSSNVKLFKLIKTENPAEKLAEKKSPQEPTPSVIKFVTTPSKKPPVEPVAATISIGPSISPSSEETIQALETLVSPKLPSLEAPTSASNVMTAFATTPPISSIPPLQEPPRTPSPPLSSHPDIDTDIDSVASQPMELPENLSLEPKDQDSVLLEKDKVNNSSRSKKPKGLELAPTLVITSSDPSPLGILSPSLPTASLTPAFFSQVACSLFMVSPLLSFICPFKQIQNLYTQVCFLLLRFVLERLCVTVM
Method in brief: as §1

[7] = molecular target: T4, ETV2 (Homo sapiens, UniProt O00321 1-342); conditions: protein: recombinant; tags: N-terminal GST; dsDNA, one strand shown
T4 sequence: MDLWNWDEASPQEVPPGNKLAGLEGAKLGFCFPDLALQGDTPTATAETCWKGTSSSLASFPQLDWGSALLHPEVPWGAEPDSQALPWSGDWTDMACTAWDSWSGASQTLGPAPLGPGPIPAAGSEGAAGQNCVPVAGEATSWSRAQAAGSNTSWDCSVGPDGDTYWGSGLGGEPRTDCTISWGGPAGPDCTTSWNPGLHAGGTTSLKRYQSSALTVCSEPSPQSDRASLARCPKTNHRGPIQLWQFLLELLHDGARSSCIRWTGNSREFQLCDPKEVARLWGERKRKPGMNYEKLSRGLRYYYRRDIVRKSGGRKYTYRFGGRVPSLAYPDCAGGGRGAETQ
Method in brief: as §1

[8] = molecular target: T5, ELF3 (Homo sapiens, UniProt P78545 1-371); conditions: protein: recombinant; tags: N-terminal GST; dsDNA, one strand shown
T5 sequence: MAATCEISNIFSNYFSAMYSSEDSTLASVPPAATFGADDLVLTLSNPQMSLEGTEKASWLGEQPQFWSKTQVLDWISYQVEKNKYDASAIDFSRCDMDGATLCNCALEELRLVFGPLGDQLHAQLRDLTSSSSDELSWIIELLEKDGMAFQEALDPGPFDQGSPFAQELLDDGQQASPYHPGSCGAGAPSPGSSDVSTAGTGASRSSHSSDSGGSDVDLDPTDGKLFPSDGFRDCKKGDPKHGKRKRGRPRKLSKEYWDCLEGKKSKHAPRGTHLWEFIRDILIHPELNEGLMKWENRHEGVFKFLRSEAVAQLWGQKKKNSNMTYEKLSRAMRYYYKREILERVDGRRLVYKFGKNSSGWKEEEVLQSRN
Method in brief: as §1

[9] = molecular target: CRX (Homo sapiens, UniProt O43186 1-299); conditions: protein: recombinant; tags: N-terminal GST; dsDNA, one strand shown
Method in brief: as §1

[10] = molecular target: ETV1 (Homo sapiens, UniProt P50549 1-477); conditions: protein: recombinant; tags: N-terminal GST; dsDNA, one strand shown
Method in brief: as §1

Sequence of ETV5 (P41161 whole entry): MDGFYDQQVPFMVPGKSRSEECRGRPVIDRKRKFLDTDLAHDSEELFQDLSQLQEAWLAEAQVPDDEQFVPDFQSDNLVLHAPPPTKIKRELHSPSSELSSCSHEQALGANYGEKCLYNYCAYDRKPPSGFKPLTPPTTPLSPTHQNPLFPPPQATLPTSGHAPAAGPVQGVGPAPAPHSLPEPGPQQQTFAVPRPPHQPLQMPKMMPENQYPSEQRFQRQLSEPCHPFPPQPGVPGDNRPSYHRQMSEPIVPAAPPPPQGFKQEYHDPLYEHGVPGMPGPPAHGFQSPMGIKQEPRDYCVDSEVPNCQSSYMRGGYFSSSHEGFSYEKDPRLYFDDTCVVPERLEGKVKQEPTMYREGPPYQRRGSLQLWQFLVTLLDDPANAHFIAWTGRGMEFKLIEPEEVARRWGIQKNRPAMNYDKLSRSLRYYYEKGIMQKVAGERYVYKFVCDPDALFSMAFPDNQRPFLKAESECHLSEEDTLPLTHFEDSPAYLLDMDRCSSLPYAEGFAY
Sequence of ETV1 (P50549 whole entry): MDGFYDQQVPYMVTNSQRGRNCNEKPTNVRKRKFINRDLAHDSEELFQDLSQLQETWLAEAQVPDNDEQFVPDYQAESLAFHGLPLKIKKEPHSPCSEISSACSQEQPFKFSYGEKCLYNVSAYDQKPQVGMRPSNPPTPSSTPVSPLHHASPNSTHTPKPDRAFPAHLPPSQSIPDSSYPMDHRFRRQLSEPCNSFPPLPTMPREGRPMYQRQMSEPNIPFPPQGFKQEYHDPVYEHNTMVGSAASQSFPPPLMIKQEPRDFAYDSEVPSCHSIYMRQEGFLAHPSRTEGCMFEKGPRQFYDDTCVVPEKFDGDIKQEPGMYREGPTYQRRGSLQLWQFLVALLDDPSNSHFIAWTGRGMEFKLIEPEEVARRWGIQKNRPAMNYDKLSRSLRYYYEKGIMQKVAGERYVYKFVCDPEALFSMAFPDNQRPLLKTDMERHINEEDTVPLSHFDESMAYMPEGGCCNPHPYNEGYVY
Sequence of CRX (O43186 whole entry): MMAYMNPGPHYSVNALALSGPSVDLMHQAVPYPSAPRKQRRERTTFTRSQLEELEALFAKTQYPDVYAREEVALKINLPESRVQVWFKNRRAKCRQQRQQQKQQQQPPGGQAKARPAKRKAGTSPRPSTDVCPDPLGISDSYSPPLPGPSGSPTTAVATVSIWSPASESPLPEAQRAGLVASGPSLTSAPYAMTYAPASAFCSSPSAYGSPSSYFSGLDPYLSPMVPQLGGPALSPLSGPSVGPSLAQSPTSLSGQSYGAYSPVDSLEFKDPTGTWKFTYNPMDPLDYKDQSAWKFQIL
Sequence of HSF1 (Q00613 whole entry): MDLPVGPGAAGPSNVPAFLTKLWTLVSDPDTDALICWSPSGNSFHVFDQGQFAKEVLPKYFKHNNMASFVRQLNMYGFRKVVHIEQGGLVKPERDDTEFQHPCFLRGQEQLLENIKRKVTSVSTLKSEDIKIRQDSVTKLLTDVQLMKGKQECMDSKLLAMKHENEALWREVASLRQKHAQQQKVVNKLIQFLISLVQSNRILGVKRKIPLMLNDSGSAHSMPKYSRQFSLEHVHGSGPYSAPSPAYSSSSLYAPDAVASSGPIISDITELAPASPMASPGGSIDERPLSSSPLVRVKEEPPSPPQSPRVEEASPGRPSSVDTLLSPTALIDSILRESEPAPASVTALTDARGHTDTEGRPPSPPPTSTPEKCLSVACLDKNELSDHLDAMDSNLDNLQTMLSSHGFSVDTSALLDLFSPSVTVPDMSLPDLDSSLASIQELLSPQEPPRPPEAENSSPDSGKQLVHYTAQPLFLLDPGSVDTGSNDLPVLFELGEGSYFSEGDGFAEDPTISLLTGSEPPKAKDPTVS
Sequence of ELF4 (Q99607 whole entry): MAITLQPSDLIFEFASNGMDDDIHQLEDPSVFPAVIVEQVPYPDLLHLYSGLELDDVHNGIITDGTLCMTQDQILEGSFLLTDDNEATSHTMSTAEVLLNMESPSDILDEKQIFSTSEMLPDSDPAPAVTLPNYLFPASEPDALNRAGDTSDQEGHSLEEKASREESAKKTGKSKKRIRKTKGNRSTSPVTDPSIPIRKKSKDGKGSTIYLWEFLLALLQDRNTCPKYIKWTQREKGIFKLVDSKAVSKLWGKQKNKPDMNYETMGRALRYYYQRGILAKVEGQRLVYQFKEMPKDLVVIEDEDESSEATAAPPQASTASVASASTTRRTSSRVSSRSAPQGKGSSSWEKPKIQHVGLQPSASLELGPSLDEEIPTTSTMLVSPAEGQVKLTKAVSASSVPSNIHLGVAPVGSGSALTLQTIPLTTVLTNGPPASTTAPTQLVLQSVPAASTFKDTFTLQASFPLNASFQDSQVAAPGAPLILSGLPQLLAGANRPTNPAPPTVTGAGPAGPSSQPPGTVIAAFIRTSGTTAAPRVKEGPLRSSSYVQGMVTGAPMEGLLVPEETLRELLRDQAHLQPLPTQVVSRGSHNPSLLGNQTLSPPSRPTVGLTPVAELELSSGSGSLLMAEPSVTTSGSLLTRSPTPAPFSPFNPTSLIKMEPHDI

| Sequence | binding signal [1] | binding signal [2] | binding signal [3] | binding signal [4] | binding signal [5] | binding signal [6] | binding signal [7] | binding signal [8] | binding signal [9] | binding signal [10] |
| --- | --- | --- | --- | --- | --- | --- | --- | --- | --- | --- |
| CCTACA | 1.18 fold enrichment (6-mer frequency, TF over GST control) | 1.26 fold enrichment (6-mer frequency, TF over GST control) | 1.07 fold enrichment (6-mer frequency, TF over GST control) | 1.35 fold enrichment (6-mer frequency, TF over GST control) | 1.22 fold enrichment (6-mer frequency, TF over GST control) | 1.31 fold enrichment (6-mer frequency, TF over GST control) | 1.13 fold enrichment (6-mer frequency, TF over GST control) | 1.13 fold enrichment (6-mer frequency, TF over GST control) | 1.01 fold enrichment (6-mer frequency, TF over GST control) | 1.16 fold enrichment (6-mer frequency, TF over GST control) |
| TGCCTT | 1.3 fold enrichment (6-mer frequency, TF over GST control) | 1.36 fold enrichment (6-mer frequency, TF over GST control) | 1.27 fold enrichment (6-mer frequency, TF over GST control) | 1.55 fold enrichment (6-mer frequency, TF over GST control) | 1.27 fold enrichment (6-mer frequency, TF over GST control) | 1.43 fold enrichment (6-mer frequency, TF over GST control) | 1.2 fold enrichment (6-mer frequency, TF over GST control) | 1.45 fold enrichment (6-mer frequency, TF over GST control) | 1.33 fold enrichment (6-mer frequency, TF over GST control) | 1.34 fold enrichment (6-mer frequency, TF over GST control) |
| TTTCTT | 1.23 fold enrichment (6-mer frequency, TF over GST control) | 1.22 fold enrichment (6-mer frequency, TF over GST control) | 1.7 fold enrichment (6-mer frequency, TF over GST control) | 1.24 fold enrichment (6-mer frequency, TF over GST control) | 1.33 fold enrichment (6-mer frequency, TF over GST control) | 1.17 fold enrichment (6-mer frequency, TF over GST control) | 1.24 fold enrichment (6-mer frequency, TF over GST control) | 1.3 fold enrichment (6-mer frequency, TF over GST control) | 1.46 fold enrichment (6-mer frequency, TF over GST control) | 1.38 fold enrichment (6-mer frequency, TF over GST control) |
| TTCGCA | 1.4 fold enrichment (6-mer frequency, TF over GST control) | 1.15 fold enrichment (6-mer frequency, TF over GST control) | 1.31 fold enrichment (6-mer frequency, TF over GST control) | 1.32 fold enrichment (6-mer frequency, TF over GST control) | 1.26 fold enrichment (6-mer frequency, TF over GST control) | 1.2 fold enrichment (6-mer frequency, TF over GST control) | 1.34 fold enrichment (6-mer frequency, TF over GST control) | 1.11 fold enrichment (6-mer frequency, TF over GST control) | 1.28 fold enrichment (6-mer frequency, TF over GST control) | 1.32 fold enrichment (6-mer frequency, TF over GST control) |
| TATCGC | 1.17 fold enrichment (6-mer frequency, TF over GST control) | 1.13 fold enrichment (6-mer frequency, TF over GST control) | 1.22 fold enrichment (6-mer frequency, TF over GST control) | 1.21 fold enrichment (6-mer frequency, TF over GST control) | 1.23 fold enrichment (6-mer frequency, TF over GST control) | 1.3 fold enrichment (6-mer frequency, TF over GST control) | 1.07 fold enrichment (6-mer frequency, TF over GST control) | 1.1 fold enrichment (6-mer frequency, TF over GST control) | 1.41 fold enrichment (6-mer frequency, TF over GST control) | 1.22 fold enrichment (6-mer frequency, TF over GST control) |
| CCTGCG | 1.28 fold enrichment (6-mer frequency, TF over GST control) | 1.27 fold enrichment (6-mer frequency, TF over GST control) | 1.1 fold enrichment (6-mer frequency, TF over GST control) | 1.12 fold enrichment (6-mer frequency, TF over GST control) | 1.32 fold enrichment (6-mer frequency, TF over GST control) | 1.37 fold enrichment (6-mer frequency, TF over GST control) | 1.41 fold enrichment (6-mer frequency, TF over GST control) | 1.23 fold enrichment (6-mer frequency, TF over GST control) | 1.05 fold enrichment (6-mer frequency, TF over GST control) | 1.39 fold enrichment (6-mer frequency, TF over GST control) |
| TATTTC | 2.32 fold enrichment (6-mer frequency, TF over GST control) | 2.13 fold enrichment (6-mer frequency, TF over GST control) | 1.69 fold enrichment (6-mer frequency, TF over GST control) | 2.38 fold enrichment (6-mer frequency, TF over GST control) | 2.01 fold enrichment (6-mer frequency, TF over GST control) | 2.24 fold enrichment (6-mer frequency, TF over GST control) | 2.11 fold enrichment (6-mer frequency, TF over GST control) | 2.09 fold enrichment (6-mer frequency, TF over GST control) | 1.64 fold enrichment (6-mer frequency, TF over GST control) | 2.14 fold enrichment (6-mer frequency, TF over GST control) |
| CGAAAG | 1.04 fold enrichment (6-mer frequency, TF over GST control) | 1.1 fold enrichment (6-mer frequency, TF over GST control) | 1.81 fold enrichment (6-mer frequency, TF over GST control) | 1.03 fold enrichment (6-mer frequency, TF over GST control) | 1.06 fold enrichment (6-mer frequency, TF over GST control) | 1.09 fold enrichment (6-mer frequency, TF over GST control) | 1.13 fold enrichment (6-mer frequency, TF over GST control) | 1.21 fold enrichment (6-mer frequency, TF over GST control) | 1.11 fold enrichment (6-mer frequency, TF over GST control) | 1.01 fold enrichment (6-mer frequency, TF over GST control) |
